Test results from the supplement of paper PMC4206461.
Unmarked numbers belong to inactive results.

system: Pseudomonas aeruginosa PA14 dppA1-A5 penta mutant + pBBR5.DppA1 (PA14_58350); assay: respiration area under curve with compound as sole nitrogen source, 24 h (OmniLog AUC (arbitrary units)); higher = more respiration / better utilisation as nitrogen source, active = 2000 or more
Method: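 Biolog Phenotype MicroArray plates PM6-PM8: each di/tripeptide is the sole nitrogen source. Tetrazolium reduction was read in the OmniLog for 24 h at 37°C and summarised as area under the respiration curve (arbitrary units). Values below 2000 count as no respiration. Strain is the SBP penta mutant complemented with DppA1 on a plasmid under its native promoter. Lys/His/Cys peptides are excluded.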

| SMILES | respiration area under curve |
| --- | --- |
| CC(C)C[C@H](N)C(=O)N[C@H](CC(C)C)C(=O)O (plate: PM8) | 284 |
| N[C@@H](Cc1ccc(O)cc1)C(=O)N[C@@H](Cc1c[nH]c2ccccc12)C(=O)O (plate: PM7) | 2730 (active) |
| C[C@H](N)C(=O)NCC(=O)O (plate: PM6) | 6240 (active) |
| NCC(=O)NCC(=O)NCC(=O)O (plate: PM8) | 940 |
| CC(C)C(N)C(=O)NC(CO)C(=O)O (stereo not given) (plate: PM8) | 6900 (active) |
| CC(NC(=O)C(N)CC(=O)O)C(=O)O (stereo not given) (plate: PM8) | 6890 (active) |
| NCC(=O)N1CCC[C@H]1C(=O)O (plate: PM6) | 7310 (active) |
| NC(=O)C[C@H](NC(=O)[C@@H]1CCCN1)C(=O)O (plate: PM8) | 11600 (active) |
| CC[C@H](C)[C@H](N)C(=O)N[C@@H](C)C(=O)O (plate: PM6) | 2520 (active) |
| C[C@H](N)C(=O)N1CCC[C@H]1C(=O)O (plate: PM6) | 10700 (active) |
| CC(C)C[C@H](NC(=O)[C@@H](N)CCCN=C(N)N)C(=O)O (plate: PM6) | 7900 (active) |
| C[C@@H](O)[C@H](NC(=O)CN)C(=O)O (plate: PM6) | 2750 (active) |
| C[C@H](NC(=O)CN)C(=O)O (plate: PM6) | 2380 (active) |
| N[C@@H](CCC(=O)O)C(=O)N[C@@H](CC(=O)O)C(=O)O (plate: PM6) | 19.3 |
| CC(C)[C@H](N)C(=O)N[C@@H](CC(=O)O)C(=O)O (plate: PM7) | 6440 (active) |
| O=C(O)[C@H](Cc1ccc(O)cc1)NC(=O)[C@@H]1CCCN1 (plate: PM7) | 11800 (active) |
| CC(C)C[C@H](N)C(=O)N[C@@H](C)C(=O)O (plate: PM6) | 7500 (active) |
| CC[C@H](C)[C@H](N)C(=O)N[C@@H](CO)C(=O)O (plate: PM6) | 3970 (active) |
| CC[C@H](C)[C@H](NC(=O)[C@@H](N)CCCN=C(N)N)C(=O)O (plate: PM6) | 8150 (active) |
| N[C@@H](Cc1ccc(O)cc1)C(=O)N[C@@H](CCC(=O)O)C(=O)O (plate: PM7) | 4690 (active) |

| SMILES | respiration area under curve |
| --- | --- |
| N[C@@H](CO)C(=O)N[C@@H](Cc1ccc(O)cc1)C(=O)O (plate: PM7) | 5300 (active) |
| N[C@@H](Cc1ccccc1)C(=O)N[C@@H](CO)C(=O)O (plate: PM7) | 6540 (active) |
| C[C@H](N)C(=O)N[C@@H](C)C(=O)N[C@@H](C)C(=O)O (plate: PM8) | 8340 (active) |
| NC(N)=NCCC[C@H](NC(=O)[C@@H](N)Cc1c[nH]c2ccccc12)C(=O)O (plate: PM7) | 12000 (active) |
| N[C@@H](CC(=O)O)C(=O)NCC(=O)O (plate: PM8) | 2620 (active) |
| NC(=O)CC[C@H](NC(=O)[C@@H](N)CCCN=C(N)N)C(=O)O (plate: PM6) | 8870 (active) |
| N[C@@H](CCC(=O)O)C(=O)N[C@@H](Cc1ccc(O)cc1)C(=O)O (plate: PM6) | 1030 |
| C[C@H](NC(=O)[C@@H](N)CCCN=C(N)N)C(=O)O (plate: PM6) | 8610 (active) |
| NCC(=O)N[C@H](CO)C(=O)O (plate: PM8) | 408 |
| CC(C)[C@H](N)C(=O)N[C@H](C(=O)O)C(C)C (plate: PM7) | 6680 (active) |
| CC(C)C[C@H](N)C(=O)N[C@H](C(=O)O)C(C)C (plate: PM7) | 10300 (active) |
| CSCCC(NC(=O)C(N)C(C)C)C(=O)O (stereo not given) (plate: PM8) | 2570 (active) |
| CC[C@H](C)[C@H](NC(=O)[C@@H](N)Cc1ccc(O)cc1)C(=O)O (plate: PM8) | 6990 (active) |
| CC(C)[C@H](N)C(=O)N1CCC[C@H]1C(=O)O (plate: PM8) | 10300 (active) |
| CSCC[C@H](N)C(=O)N[C@@H](Cc1ccccc1)C(=O)O (plate: PM7) | 680 |
| CC(C)C[C@H](NC(=O)[C@@H]1CCCN1)C(=O)O (plate: PM7) | 5560 (active) |
| NCC(=O)NCC(=O)N[C@@H](Cc1ccccc1)C(=O)O (plate: PM8) | 3750 (active) |
| CC(C)C[C@H](N)C(=O)N[C@@H](Cc1ccccc1)C(=O)O (plate: PM6) | 4550 (active) |
| C[C@@H](O)[C@H](N)C(=O)N[C@@H](CC(=O)O)C(=O)O (plate: PM8) | 3640 (active) |
| CC(C)[C@H](NC(=O)[C@@H](N)CC(N)=O)C(=O)O (plate: PM6) | 5500 (active) |
